MOR-DOR inv ag: inverse agonists of human mu-delta opioid receptor heterodimerization; P35372+P41143; cell-based MOR-DOR heterodimer luminescence, inverse agonism; inhibition, % at 9.3 µM; hit rate 0.21% among 340,000; AID 504357; in the data active = inhibition above about 22%, passing the limit was not always enough
OPRM1-OPRD1 ag: agonists of human mu-delta opioid receptor heterodimerization; cells, OPRM1-OPRD1 heterodimerization, luminescence; activation, % at 9.3 µM; hit rate 0.3% among 340,000; AID 504326
HTR5A inv ag: HTR5A inverse agonism, opioid heterodimer counter-screen | inhibition, % at 9.3 µM | P47898 | HTR5A cell line, luminescence | hit rate 0.083% among 340,000 | AID 504634; in the data active = inhibition mostly above about 23%, no sharp cut-off; inactive = mostly below about 18%
Target sequence (P47898 whole entry, looked up): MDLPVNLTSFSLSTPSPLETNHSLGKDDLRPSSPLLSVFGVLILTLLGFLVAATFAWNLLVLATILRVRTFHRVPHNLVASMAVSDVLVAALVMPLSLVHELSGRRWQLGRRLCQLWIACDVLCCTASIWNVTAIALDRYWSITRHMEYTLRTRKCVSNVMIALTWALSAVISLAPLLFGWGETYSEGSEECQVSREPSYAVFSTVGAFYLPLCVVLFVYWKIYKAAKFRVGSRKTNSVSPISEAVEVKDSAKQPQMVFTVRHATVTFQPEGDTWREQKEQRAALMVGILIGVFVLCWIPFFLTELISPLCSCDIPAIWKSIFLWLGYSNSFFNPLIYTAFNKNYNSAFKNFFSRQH
HTR5A ag: counter-screen for OPRM1-OPRD1 agonists: human HTR5A agonism; hit rate 0.61% among 340,000; AID 504692; HTR5A agonist assay, luminescence, cell-based; activation, % at 9.3 µM; in the data active = activation mostly above about 9.5%, no sharp cut-off; inactive = mostly below about 7.6%
NALP1 inh: NALP1 inhibition; S. cerevisiae NALP1/ASC/caspase-1 growth, X-gal OD620, 72 h; inhibition, % at 10 µM; hit rate 0.61% among 280,000; AID 2071; in the data active = inhibition mostly above about 24%, no sharp cut-off; inactive = mostly below about 32%
PolyA inh: yeast polyadenylation inhibition; AID 1875; S. cerevisiae SKY197-pL101 polyadenylation reporter, beta-gal luminescence; efflux-impaired pdr1/pdr3 knockout yeast; score 100 = 6 SD above DMSO; activity score, % at 12 µM; hit rate 0.02% among 300,000;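 active = lowest replicate activity score at least 50, where 100 means six control SD above control mean; inconclusive = lowest score under 50 but half or more replicates reach 50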;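 also: yeast exposed to compound for 9 h at 30 °C; higher score means more reporter readthrough which indicates perturbed polyadenylation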
MOR-DOR ag conf: OPRM1-OPRD1 heterodimer agonism, confirmation; shares compounds with OPRM1-OPRD1 ag; cells, MOR-DOR heterodimerization, luminescence complementation; activation, % at 9.3 µM; hit rate 45% among 830; AID 504904
HTR5A ag counter: activates human HTR5A in OPRM1-OPRD1 agonist counter-screen; shares compounds with OPRM1-OPRD1 ag; HTR5A agonist counterscreen, cell luminescence; activation, % at 9.3 µM; hit rate 8% among 830; in the data active = activation above about 17%
Hits are given with their value; – = inactive; ? = inconclusive; · = no result given. The list is not random: actives were taken first. Their share in the collection is about 1.6%. Rule as the data show it, unless noted: active = activation above about 18%; inactive = the rest.

SMILES | MOR-DOR inv ag | OPRM1-OPRD1 ag | HTR5A inv ag | HTR5A ag | NALP1 inh | PolyA inh | MOR-DOR ag conf | HTR5A ag counter
Cc1ccccc1CC1SC(N)=NC1=O (stereo unspecified) | – | – | – | – | – | – | · | ·
CCOC(=O)c1sc(NC(=O)CSc2nc(-c3ccco3)cc(C(F)(F)F)n2)c(C(=O)OC)c1C | – | – | – | – | – | – | · | ·
OCC1(CC2CCCCO2)CCN(Cc2ccccc2-c2ccco2)CC1 (stereo unspecified) | – | 96 | – | – | – | – | 136 | –
CCN(CC)C(=O)C1CCCN(C(=O)CCn2nnnc2CN2CCOCC2)C1 (stereo unspecified) | – | – | – | – | – | – | · | ·
CCOC(=O)C1(CCOc2ccccc2)CCN(Cc2cccc3c2OCO3)CC1 | – | 18.1 | – | – | – | – | – | –
CC[n+]1ccccc1/C=C/c1ccc(N(C)C)cc1 | – | – | – | – | – | – | · | ·
COc1ccc(/C=C/C(=O)Nc2ccccc2C(=O)NCC(c2ccc(OC)cc2)N(C)C)cc1 (stereo unspecified) | – | 22.0 | – | – | – | – | – | –
CC1CC(C)CN(CCCNC(=O)c2ccc3c(c2)ncn3C2CCCC2)C1 (stereo unspecified) | – | – | – | – | – | – | · | ·
CCc1ccc2nc(N(CCCN(C)C)C(=O)c3ccc(S(=O)(=O)N4CCc5ccccc5C4)cc3)sc2c1 | – | 29.4 | – | – | – | – | 35.9 | –
N=C(N)SCc1cn(-c2ccccc2)nc1-c1ccc(Br)cc1 | – | 20 | – | – | – | – | – | –
CN(C)C(CNc1ccc([N+](=O)[O-])cc1C#N)c1ccccc1 (stereo unspecified) | – | – | – | – | – | – | · | ·
Clc1ccc(OCCCN2CCc3ccccc3C2)c(Br)c1 | – | – | – | – | – | – | · | ·
O=C(Nc1ccccc1)c1ccc(NC2CCCCC2)c(S(=O)(=O)N2CCOCC2)c1 | – | 37 | – | – | – | – | 43 | –
CC1=C(C)/C(=N\OS(=O)(=O)c2ccc(C)cc2)C=CC1=O | – | 50 | – | – | – | · | – | 54
CN(C)C(CNC(=O)CCNS(=O)(=O)c1ccccc1C(F)(F)F)c1ccccc1 (stereo unspecified) | – | 25 | – | – | · | · | 29 | –
Cc1ccc([C@H]2C(C(=O)O)=CC[C@@H](c3cccs3)N2S(=O)(=O)c2ccc(C)cc2)cc1 | – | – | – | – | · | · | · | ·
CC(CCc1ccccc1)NC(=O)c1ccc(NC(=O)c2ccccc2)cc1 (stereo unspecified) | – | 26 | – | – | – | – | – | –
CC(O)CNc1ccc(-c2nn(C)c(=O)c3ccccc23)cc1[N+](=O)[O-] (stereo unspecified) | – | – | – | – | – | – | · | ·
Cc1ccc(C(=O)OCC(=O)NC(C)c2ccccc2)cc1C (stereo unspecified) | – | – | – | – | · | · | · | ·
Cc1cccc(NC(=S)NCC(c2ccccc2)N(C)C)c1 (stereo unspecified) | – | 348 | – | – | – | – | – | –
CCOC(=O)c1c(C)oc2cc(Cl)c(O)c(CN(C)C)c12 | – | – | – | – | – | – | · | ·
CCOC(=O)c1c2c(n(-c3ccc(OC)cc3)c1C)C(=O)C(=O)c1ccccc1-2 | – | 20 | – | – | · | · | – | –
CCn1nc(C(=O)NCc2nnc3ccccn23)c2ccccc2c1=O | – | – | – | – | · | · | · | ·
Cc1ccc(C(=O)NN(CCC(=O)NC(C)(C)C)C2=NS(=O)(=O)c3ccccc32)cc1 | – | – | – | – | – | – | · | ·
CC(=O)Nc1ccc(S(=O)(=O)N2CCN(C(=O)c3ncoc3-c3cccc(F)c3)CC2)cc1 | – | – | – | – | – | – | · | ·
SMILES | MOR-DOR inv ag | OPRM1-OPRD1 ag | HTR5A inv ag | HTR5A ag | NALP1 inh | PolyA inh | MOR-DOR ag conf | HTR5A ag counter
O=C1C(c2c(O)[nH]c3ccccc23)=Nc2ccccc21 | – | – | – | – | – | – | · | ·
Oc1ccccc1C1SC(c2ccccc2O)SC(c2ccccc2O)S1 (stereo unspecified) | – | 21.7 | – | – | · | · | 20.1 | –
CN(C)C(CNC(=O)CCc1c[nH]c2ccccc12)c1ccccc1 (stereo unspecified) | – | 138 | – | – | – | – | 20 | –
O=C1/C(=C\c2cccnc2)CCc2ccccc21 | – | – | – | – | – | – | · | ·
COC(=O)[C@]1(Cc2ccccc2)N[C@H](c2ccc(-c3ccc4c(c3)OCO4)cc2)[C@@H]2C(=O)N(C)C(=O)[C@@H]21 | – | – | – | – | · | – | · | ·
CCOC(=O)C1(CCOc2ccccc2)CCN(Cc2cccc(-n3cccn3)c2)CC1 | – | 32.6 | – | – | – | – | – | –
CN(C)CCCN(C(=O)c1ccc(S(=O)(=O)N(C)C2CCCCC2)cc1)c1nc2ccc(F)cc2s1 | – | 326.7 | – | – | – | – | 120.9 | –
COc1ccc2[nH]c3c(=O)n(/N=C/[C@H]4C(C)C=C(C)CC4C)c(=O)[nH]c3c2c1 (stereo partly specified) | – | 54 | – | – | – | – | 39 | –
C=CC[C@@H](CC(=O)N(CCO)Cc1ccccc1)C(=O)N[C@@H](COC(=O)[C@H](CC=C)CC(=O)OC(C)(C)C)Cc1c[nH]c2ccccc12 | – | 25.7 | – | – | · | · | – | –
Cc1oc(-c2cccc(F)c2)nc1CN(Cc1ccccc1)C[C@@H]1CCC(=O)N1 | – | 28.7 | – | – | – | – | – | –
Cc1ccc(S(=O)(=O)Nc2cc(C(=O)NCCN(C)C)ccc2N2CCCC2)cc1 | – | – | – | – | – | – | · | ·
c1ccc(CCNc2ccnc3cc4ccccc4cc23)cc1 | – | 32.0 | – | – | – | – | 24.3 | –
O=C(CSc1nncs1)Nc1ccc(Cl)cn1 | – | – | – | – | – | – | · | ·
CC1=C/C(=N\OS(=O)(=O)c2ccccc2)C(C)=CC1=O | – | 78 | – | 11 | – | · | 47 | –
CC(=O)Nc1ccc(S(=O)(=O)NC2CC2)cc1 | – | – | – | – | – | – | · | ·
CCOC(=O)C1(CC2CCCCO2)CCN(Cc2cc3ccccc3[nH]2)CC1 (stereo unspecified) | – | 307 | – | – | – | – | – | –
Nc1nc(=S)[nH]c2c1C1(CCCCC1)Cc1ccccc1-2 | – | – | – | – | – | – | · | ·
O=C(CN(C(=O)C1COc2ccccc2O1)c1ccccc1)NCC1CCCO1 (stereo unspecified) | – | – | – | – | – | – | · | ·
CCN1CC(CN(C)Cc2cn(-c3cccc(C)c3)nc2-c2cccc(F)c2)CC1=O (stereo unspecified) | – | 20 | – | – | – | – | – | –

Bioassay records (PubChem)
